GCN5L2 inh: inhibitors of human GCN5L2 histone acetyltransferase | Q92830 | GCN5L2 HAT assay, ThioGlo1 CoA-SH fluorescence | Potency, µM (top dose mostly 58.9 µM), for the others: at the highest dose activity change, negative = inhibition, hits mostly inhibitors | 390,000 compounds, 0.21% hits | AID 504327; also: % is scaled to controls: 0 for no effect and ±100 for the full control effect
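Compounds, pin-transferred from DMSO stocks, meet 20nM GCN5L2 for 15 min before the reaction begins with H3(1-25) peptide (75uM) and acetyl-CoA (70uM). Thiol-reactive ThioGlo1 reports CoA release over 20 min at room temperature.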
Pol kappa inh: blocks human DNA polymerase kappa activity | Q9UBT6 | purified Pol kappa, fluorescent DNA synthesis assay, 10 min | Potency, µM (series often up to 107 µM), without a hit: top-dose activity, negative = inhibition, most hits filed as inhibitors | 400,000 compounds, 0.53% hits; also: % is scaled to controls: 0 for no effect and ±100 for the full control effect
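Readout: fluorescence, taken kinetically at 0 and 10 min. Conditions: 10 nM Pol kappa, 15 min RT compound preincubation, 50 nM substrate final. Controls: enzyme-free buffer wells.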
GLS inhibitor: inhibitors of human glutaminase (GLS); AID 624170; 410,000 compounds, 0.21% hits; O94925; Potency, µM (series often up to 45.5 µM), for inactives: top-dose activity change, negative = inhibition, actives largely listed as inhibitors; GLS enzymatic activity, qHTS titration; also: % is scaled to controls: 0 for no effect and ±100 for the full control effect
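Compounds were pin-transferred onto hKGA, after which L-glutamine (1 mM solution) and a detection mix of glutamate oxidase, HRP and Amplex Red were added. Initial and 30 min RT fluorescence reads were collected.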
Pol iota inh: inhibitors of human DNA polymerase iota | Pol iota fluorescent replication assay, 10 min | Potency, µM (titrated, usually from 115 µM), for the others: at the highest dose activity, negative = inhibition, hits mostly inhibitors | 390,000 compounds, 1% hits
Target sequence (Q9UNA4 whole entry, looked up): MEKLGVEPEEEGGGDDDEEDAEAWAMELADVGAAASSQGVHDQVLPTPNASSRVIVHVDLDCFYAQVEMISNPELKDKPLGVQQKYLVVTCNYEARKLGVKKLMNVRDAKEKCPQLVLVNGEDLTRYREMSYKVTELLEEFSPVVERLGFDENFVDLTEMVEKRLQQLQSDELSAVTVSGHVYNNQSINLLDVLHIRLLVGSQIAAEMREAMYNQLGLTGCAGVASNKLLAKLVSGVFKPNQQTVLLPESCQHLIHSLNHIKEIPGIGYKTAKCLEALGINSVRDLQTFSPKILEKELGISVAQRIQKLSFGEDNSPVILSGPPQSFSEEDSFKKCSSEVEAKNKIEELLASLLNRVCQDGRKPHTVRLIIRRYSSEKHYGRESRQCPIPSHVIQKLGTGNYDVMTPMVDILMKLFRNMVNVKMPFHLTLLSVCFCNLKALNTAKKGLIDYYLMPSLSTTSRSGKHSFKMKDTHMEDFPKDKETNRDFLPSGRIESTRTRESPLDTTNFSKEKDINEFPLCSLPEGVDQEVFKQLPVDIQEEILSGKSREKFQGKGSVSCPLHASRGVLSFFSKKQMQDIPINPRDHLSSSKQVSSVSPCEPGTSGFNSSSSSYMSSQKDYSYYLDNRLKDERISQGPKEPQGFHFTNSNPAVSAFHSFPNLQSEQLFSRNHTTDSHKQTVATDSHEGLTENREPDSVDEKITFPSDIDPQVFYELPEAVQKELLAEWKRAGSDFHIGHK
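Fluorescent replication assay read twice, at 0 min and 10 min after adding 50 nM (final) substrate. Enzyme (10 nM) and compounds were first incubated 15 min at room temperature; enzyme-free buffer wells were negative controls.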
Pol beta inh: DNA polymerase beta (human) inhibition; P06746; Pol beta primer extension/strand displacement, fluorescence kinetic; Potency, µM (highest dose often 114 µM), without a hit: at the highest dose activity change, negative = inhibition, hits mostly inhibitors; 340,000 compounds, 1.3% hits; AID 485314; also: % is scaled to controls: 0 for no effect and ±100 for the full control effect
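Pol beta (10 nM) and compounds were preincubated 15 min at room temperature, then 50 nM substrate (final) started primer extension/strand displacement. Reads were taken at 0 and 10 min; concentration-response data were fitted to a four-parameter Hill equation.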
Pol eta inh: blocks human DNA polymerase eta activity | recombinant Pol eta, fluorescent DNA replication assay | Potency, µM (doses to about 114 µM), for inactives: at the top dose activity change, negative = inhibition, usual class: inhibitors | 390,000 compounds, 1.2% hits | AID 588591; also: % is scaled to controls: 0 for no effect and ±100 for the full control effect
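Pol eta at 10 nM preincubated with compounds 15 min at room temperature; reaction started with fluorescent substrate (50 nM final) and read kinetically at 0 and 10 min.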
* hit, by the source's call; u = inconclusive; x = no result shown; [ ] = remark or other dose. Hits are enriched below; roughly 2.4% of the tested compounds scored in any of these assays. Calls follow the shape of the dose curve; as a rule, active = well fitted inhibition curve with a large enough effect; inconclusive = small, poorly fitted or top-dose-only effect, or another doubt; inactive = no such curve, though single readings can be large or run the other way. Potency is read from the fitted curve at half-maximal effect.

SMILES | GCN5L2 inh | Pol kappa inh | GLS inhibitor | Pol iota inh | Pol beta inh | Pol eta inh
O=C(/C=C/c1ccc(O)c(O)c1)c1ccc(O[C@@H]2O[C@H](CO)[C@@H](O)[C@H](O)[C@H]2O)c(O)c1O | -22.0% | 0.189µM* | x | x | x | x
O=C1c2ccccc2-c2n[nH]c3cccc1c23 | -27.5% | u | 5.3% | u | 31.6µM* | u
Cc1cccc(-n2c(-c3ccccc3)cn3c4c(=O)[nH]c(=O)n(C)c4nc23)c1 | -9.9% | 5.1% | -1.6% | 36.7% | -1.3% | -3.1%
O=C(c1cc2ccccc2o1)N(Cc1ccco1)Cc1cccs1 | -5.4% | -23.4% | 7.0% | 2.0% | x | u
O=C1OC(c2ccccc2)=N/C1=C/c1cccc(OC(=O)c2cccs2)c1 | x | 13.0% | 25.5% | -19.6% | x | -4.6%
C=CCn1c(COc2cccc(C)c2)nnc1SCC(=O)NC(=O)NCc1ccco1 | -25.2% | u | -8.4% | 70.8µM* | 20µM* | u
COc1ccc(CCn2c3c(c(=O)[nH]c2=S)CN(Cc2ccccc2)CN3)cc1OC | x | -16.9% | x | u | x | x
CC(=O)Nc1ccc2sn(-c3ccccc3)c(=O)c2c1 | x | x | 6.31µM* | x | x | 2.4%
CCc1ccccc1NC(=O)C1CCN(C2=NS(=O)(=O)C(c3ccc(C)c(C)c3)=C2C)CC1 | -21.3% | -32.5% | 16.2% | -10.1% | 12.6µM* | x
O=C(NCc1ccccn1)c1ccc(Cn2c(=S)[nH]c3ccccc3c2=O)cc1 | -8.5% | -11.2% | -5.4% | 50.1µM* | u | -17.4%
O=C(Cn1ncc(Cl)c(Cl)c1=O)NC1CCCCC1 | -1.2% | -3.3% | -0.7% | 0.9% | x | -20.2%
Cc1nc2ccc(-c3nc4ccccc4[nH]3)cc2[nH]1 | 9.6% | -36.6% | -5.2% | u | 12.6µM* | -3.9%
CCOC(=O)/C=C1\SCC(=O)N1CC(=O)c1ccc[nH]1 | -3.6% | u | -13.1% | u | 20µM* | u
O=Nc1ccc(/C=C/c2ccnc3ccccc23)cc1 | x | -2.4% | x | 6.2% | x | x
CCCCCCCCc1ccc(-c2ccc(C(=O)O)cc2)cc1 | 20µM* | -4.8%[60.1 µM] | x | x | x | x
Nc1nc(NCCO)nc(NCC2CCCO2)c1[N+](=O)[O-] (stereo unspecified) | -11.5% | -20.2% | 5.5% | 15.4% | 22.4µM* | -4.1%
CCC[C@H](NC(=O)[C@H](Cc1ccc(O[S+](=O)([O-])O)cc1)NC(=O)OC(C)(C)C)C(=O)NCC(=O)N[C@@H](Cc1c[nH]c2ccccc12)C(=O)N[C@@H](CCC)C(=O)N[C@@H](CC(=O)OCCc1ccccc1)C(=O)O | -5.1% | 7.5%[60.1 µM] | x | x | x | x
Cc1ccc(C(=O)Nc2nc(-c3ccccn3)cs2)o1 | -6.3% | -15.6% | -6.4% | -44.9% | -16.4% | -19.9%
O=C(COC(=O)c1ccc([N+](=O)[O-])s1)NCCc1ccccc1 | -7.6% | u | 2.8% | 56.2µM* | x | u
COc1cccc(CNC(=O)C(Cc2ccccc2)NS(=O)(=O)c2ccc3c(c2)CCN3C(C)=O)c1 (stereo unspecified) | -0.4% | -4.2% | -6.6% | -4.8% | -21.1% | -8.9%
CC(=O)c1cc2c(ccc3ccccc32)oc1=O | 3.2% | -2.8% | -2.7% | 168.2% | -0.8% | -11.9%
CCOc1cccc(NC(=O)CSc2sc3c(O)cc(=O)[nH]c3c2C#N)c1 | -5.4% | 4.5% | 6.0% | 1.5% | -19.7% | -2.7%
O=c1cc(-c2ccccc2Cl)oc2ccc([N+](=O)[O-])c(O)c12 | -10.0%[88.6 µM] | -15.4% | 7.5% | -6.8% | u | -17.8%
CCN(CC)S(=O)(=O)c1cccc(C(=O)N/N=C/c2c(C)nn(-c3ccccc3)c2Cl)c1 | -19.7% | 0.0% | 5.8% | 197.6% | 14.1µM* | -16.4%
Cc1cc(NS(=O)(=O)c2ccc(NC(=O)c3ccc(Br)o3)cc2)nc(C)n1 | -1.7% | -20.6% | 0.1% | u | u | 39.8µM*
Cc1cn(C2OC(COC(=O)c3ccccc3)C(OC(=O)c3ccccc3)C2OC(=O)c2ccccc2)c(=O)[nH]c1=O (stereo unspecified) | -4.7% | 6.5% | -3.0% | 15.6% | 20.7% | 4.8%
